This is a sample that favours compounds with a hit; in the whole collection about 1.2% have one here.
KAT2A inh = inhibitors of human GCN5L2 histone acetyltransferase; Q92830; GCN5L2 HAT assay, ThioGlo1 CoA-SH fluorescence; 390,000 compounds, 0.21% hits; AID 504327; Potency, µM (doses to about 58.9 µM), actives largely listed as inhibitors
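Compounds, pin-transferred from DMSO stocks, meet 20nM GCN5L2 for 15 min before the reaction begins with H3(1-25) peptide (75uM) and acetyl-CoA (70uM). Thiol-reactive ThioGlo1 reports CoA release over 20 min at room temperature.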
PI4K2A block = PI4K2A (human) kinase inhibition; purified PI4K2A, ADP-Glo luminescence, 1 h; stronger effect = lower value; activity change, negative = inhibition, % at 76.9 µM; AID 1346378; 420,000 compounds, 0.13% hits; in the data active means activity change below about -50%; inconclusive means mostly about -30% to -49%
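In this quantitative HTS, ADP production by PI4K2A was quantified luminescently after 1 h at ambient temperature; 100 microM adenosine served as plate-quality control.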
GoLoco inh red = RGS12 GoLoco-Gai1 interaction inhibition; 230,000 compounds, 0.44% hits; Potency, µM (top dose mostly 61.6 µM), most hits filed as inhibitors; Gai1:RGS12 GoLoco peptide FP, rhodamine, 10 min; active means well fitted inhibition curve with a large enough effect, not every such curve was filed as active; inactive means no such curve, though single readings can be large or run the other way; further: nearly all actives have a fitted effect of over 30% in size
PI5P4Ka inh = blocks human PI5P4K alpha kinase activity | P48426 | 330,000 compounds, 1.2% hits | PI5P4Kalpha enzyme, ADP-Glo luminescence, 60 min; stronger effect = lower value | max response, % | AID 652105; active means max response of -50% or lower; inconclusive means between -30% and -50%; inactive means -30% or higher; further: value at the top dose of about 77 µM
Target sequence (P48426 whole entry, looked up): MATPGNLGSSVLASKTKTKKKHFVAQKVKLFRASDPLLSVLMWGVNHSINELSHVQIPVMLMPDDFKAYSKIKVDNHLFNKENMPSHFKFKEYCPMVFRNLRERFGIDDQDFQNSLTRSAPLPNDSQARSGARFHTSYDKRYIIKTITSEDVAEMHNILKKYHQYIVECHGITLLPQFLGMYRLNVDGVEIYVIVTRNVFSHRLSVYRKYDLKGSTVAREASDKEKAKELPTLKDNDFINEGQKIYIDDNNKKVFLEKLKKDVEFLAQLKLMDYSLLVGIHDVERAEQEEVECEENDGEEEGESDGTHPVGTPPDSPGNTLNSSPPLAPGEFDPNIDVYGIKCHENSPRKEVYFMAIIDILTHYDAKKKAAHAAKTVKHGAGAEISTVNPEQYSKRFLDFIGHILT
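PI5P4Kalpha ADP-Glo assay; 5 microM ATP final; 60 min RT reaction; HEPES pH 7.4/EGTA/CHAPS, 5% DMSO; controls lacking substrate or enzyme; luminescent end-point.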
Tb PGK inh = blocks T. brucei phosphoglycerate kinase. PGK/GAPDH coupled, Kinase-Glo luminescence, 60 min. 380,000 compounds, 0.043% hits. P07378. Potency, µM (highest dose often 57.5 µM), usual class: inhibitors; further: nearly all actives have a fitted effect of over 60% in size
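Luminescent ATP detection (Kinase-Glo Plus) follows a 60-minute room-temperature incubation, with wells lacking PGK as controls. Buffer: 100 mM TEA (pH 7.6), 5 mM MgCl2, 0.01% Tween-20. Coupling enzyme GAPDH (100 nM final) supplies unstable 1,3-BPG in-well.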
Pin1 inhibitor = inhibitors of human Pin1. Pin1 FP peptide displacement, HiFluor488, 10 min. Potency, µM (series often up to 115 µM), actives largely listed as inhibitors. AID 504891. 390,000 compounds, 0.009% hits. Q13526; active means well fitted inhibition curve with a large enough effect in the polarisation, with a control signal flat, not every such curve was filed as active; inconclusive means small, poorly fitted or top-dose-only effect, or effect the other way, or a change in a side signal; inactive means no such curve, though single readings can be large or run the other way; the % refers to the polarisation
Target sequence (Q13526 whole entry, looked up): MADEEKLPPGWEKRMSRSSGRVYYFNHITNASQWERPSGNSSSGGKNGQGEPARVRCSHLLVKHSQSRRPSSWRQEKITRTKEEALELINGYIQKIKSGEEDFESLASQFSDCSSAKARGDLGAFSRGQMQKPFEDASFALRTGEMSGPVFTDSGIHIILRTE
ADP-Glo counter = interferes with ADP-Glo detection without enzyme present; Potency, µM (series often up to 76.9 µM), most hits filed as inhibitors; 1,100 tested, under 10 active; ADP-Glo detection counter-screen, luciferase luminescence, no enzyme; AID 743285; shares compounds with PI5P4Ka inh
Numbers stand for hits; i = inactive; ? = inconclusive; nt = no result given. Unless noted, the call rests on the fitted dose curve; in most records, active means well fitted curve in the direction sought with a large enough effect; inconclusive means small, poorly fitted or top-dose-only effect, or another doubt; inactive means no such curve, though single readings can be large; an effect the other way counts as inactive or inconclusive.

SMILES	KAT2A inh	PI4K2A block	GoLoco inh red	PI5P4Ka inh	Tb PGK inh	Pin1 inhibitor	ADP-Glo counter
COc1ccc(CCNC(=O)c2cc(-c3ccco3)nc3ccccc23)cc1	nt	i	nt	-61	i	i	i
O=C(N/N=C/c1ccc2c(c1)OCO2)c1cccs1	i	i	i	i	i	i	nt
Cc1nc(N2CCC(C)CC2)c2c(C)c(C(=O)O)sc2n1	i	i	i	nt	i	?	i
COc1cc(Cl)c(C)cc1NC(=O)CSCC#N	i	i	i	nt	i	i	nt
C/C(=N\NC(=S)Nc1ccc(C(C)C)cc1)c1ccc2c(c1)OCO2	i	i	i	i	i	i	nt
CC(=O)NC(c1cccs1)c1cc([N+](=O)[O-])c2cccnc2c1O (stereo unspecified)	i	i	i	-73	i	i	i
Cc1cc(/C=C2\C(=N)N3N=C(C(C)C)SC3=NC2=O)c(C)n1-c1ccccc1	i	i	i	i	i	i	nt
Cc1ccc(CN2CCN(CC(=O)N3CCc4ccccc4C3)C2=O)cc1	i	nt	i	nt	nt	nt	nt
CCCNC(=O)N(C)C[C@@H]1Oc2ncc(-c3ccncc3)cc2C(=O)N([C@H](C)CO)C[C@@H]1C	nt	i	nt	-56	i	nt	i
O=C(Cn1cnc2c(nnn2Cc2ccccc2)c1=O)c1ccc(Cl)cc1	i	i	i	i	i	i	nt
O=C(Nc1nc(-c2ccco2)c(-c2ccco2)s1)c1cnccn1	i	i	nt	-67	i	?	i
OC(CN1CCN(C(c2ccccc2)c2ccccc2)CC1)c1ccc(Br)cc1 (stereo unspecified)	i	i	nt	i	i	i	nt
Cc1cc(C(=O)OCC(=O)Nc2c(F)cccc2F)c(C)n1-c1ccccc1	i	i	i	-75	i	i	i
CCN(CC)C(=O)CSc1nc2ccc(NC(=O)CSc3nnc(N)s3)cc2s1	i	i	i	-57	i	?	i
N#Cc1c(NC(=O)CSc2ncnc3sccc23)oc(-c2ccco2)c1-c1ccco1	?	i	i	-79	i	?	i
COc1ccc(/C=C2\CCn3c2nc2ccccc2c3=O)cc1OC	i	i	nt	i	i	i	nt
CC(C)(C)n1nnnc1SCC(=O)Nc1nn(-c2ccccc2)nc1C(N)=O	i	i	i	-58	i	i	i
CCN1CCN(C(=O)c2sc3nc(C)nc(N4CCC(C)CC4)c3c2C)CC1	i	i	i	i	i	i	nt
Cc1cc2c(C)nc(Cc3ccccc3)nc2o1	i	i	i	i	i	i	nt
COc1ccccc1CNc1nc(NC(C)C)nc2cc(-c3ccccc3)sc12	nt	i	nt	nt	nt	nt	i
O=C(COC(=O)c1ccc(NS(=O)(=O)c2cccs2)cc1O)Nc1nc2ccccc2s1	i	i	i	-69	i	i	i
Cc1ccc(-c2csc3nc4cc(C(N)=O)ccc4c(=O)n23)cc1	i	i	i	-51	i	?	i
O=C(Nc1ccsc1C(=O)O)c1cccc(Oc2ccccc2)c1	i	i	nt	?	i	i	nt
CCN(CC(=O)Nc1ccc(OC)cc1)C(=O)c1ccc([N+](=O)[O-])cc1	i	i	i	-64	i	i	i
CCC(=O)Oc1ccc(C(=O)Nc2c[nH]c(=O)[nH]c2=O)cc1	i	i	i	-53	i	i	i
SMILES	KAT2A inh	PI4K2A block	GoLoco inh red	PI5P4Ka inh	Tb PGK inh	Pin1 inhibitor	ADP-Glo counter
COCc1c(C(=O)N2CCc3ccccc32)oc2ccccc12	i	i	nt	-77	?	i	i
COc1ccc(CNC(=O)Cc2ccc(NC(=O)C3=C(C)OCCS3)cc2)cc1	?	i	nt	-51	i	i	i
Cc1ccc(-n2c(-c3ccccc3)c[nH]c2=S)cc1	i	i	i	i	i	i	nt
C=CCNC(=O)COC(=O)c1c2c(nc3ccccc13)CCC2	i	i	nt	-75	i	?	i
C=CCOC(/C=C/c1ccccc1)C[Si](C)(C)C (stereo unspecified)	nt	nt	nt	nt	nt	i	nt
O=C(Nc1nc(-c2ccco2)c(-c2ccco2)s1)c1c(F)cccc1Cl	i	i	nt	i	i	i	nt
O=C(CNC(=O)c1cccc(OC(F)F)c1)OCc1cc(=O)n2cc(Br)ccc2n1	i	i	i	-56	i	?	i
Cc1noc(C)c1C(=O)Nc1ccc(-n2ccc(C(F)(F)F)n2)cc1	i	i	nt	?	i	?	i
O=C(Nc1nnc(-c2ccncc2)o1)c1ccccc1	i	i	i	-84	i	i	i
CC1CCN(C(=O)c2ccc(COc3ccccc3Cl)o2)CC1	i	i	i	-55	i	i	i
CNC(=O)COC(=O)c1c2c(nc3ccccc13)CCC2	i	i	i	?	i	?	nt
CNC(=S)NNC(=O)c1ccc(=O)n(Cc2ccc(Cl)cc2Cl)c1	i	i	i	i	i	i	nt
O=c1oc2c(O)cccc2cc1-c1nc2ccccc2[nH]1	?	i	nt	?	i	?	i
Cc1ccc(NC(=O)c2ccc3c(c2)NC(=O)CS3)nc1	i	i	nt	-57	i	i	i
O=C(Nc1ccsc1C(=O)O)c1cccc(C(F)(F)F)c1	i	i	nt	-58	i	i	i
O=C(COc1cccnc1[N+](=O)[O-])Nc1cc(Cl)ccc1Cl	i	i	nt	i	i	i	nt
O=c1c2ccccc2[nH]c2ccc(O)cc12	i	i	nt	-73	i	nt	i
O=C1C2CCCN2C(=S)N1c1ccc(Cl)cc1 (stereo unspecified)	i	i	nt	i	i	i	nt
CC1(C(=O)NS(=O)(=O)C2CC2)CCN(C(=O)c2ccccc2C(F)(F)F)C1 (stereo unspecified)	nt	i	nt	i	nt	nt	nt
Nc1ncnc(Sc2ncccn2)c1[N+](=O)[O-]	i	i	i	i	i	i	nt
Cc1ccc(C(=O)N2CCN(S(=O)(=O)c3cc(Br)ccc3Br)CC2)o1	i	i	nt	i	i	i	nt
COc1ccc(Cl)cc1C(Nc1cccnc1)c1ccc2cccnc2c1O (stereo unspecified)	i	i	i	-72	i	i	i
O=C(c1cc2nc(C3CC3)cc(C(F)F)n2n1)N1CCOCC1	i	i	i	-63	i	i	i
COc1ccccc1CNc1nc(NCc2ccc(C)cc2C)c2sccc2n1	nt	i	nt	nt	nt	nt	i
CC(=O)Nc1ccc(N=Cc2c(O)c3ccccc3oc2=O)cc1	i	i	nt	i	i	i	nt
Cc1c(C(=O)N2CCCC2)oc2ccc(Br)cc12	i	i	nt	-61	i	i	i

Bioassay records as filed in PubChem.
